Compounds without any hit were thinned out: in the full panel of roughly 83,000, 20% have a hit.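 Plates (96-well) were seeded with cells, treated with compound at one concentration, and incubated for 48 hours before percent growth was determined.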 Unmarked numbers belong to inactive results. Activity calls are given as the source filed them. How the source made its calls: active means growth percent below 10; inactive means the rest.

Among the test systems are NCI-H23 lung; NCI-H226 lung; NCI-H322M lung; HOP-62 NSCLC; NCI-H460 lung; HOP-92 NSCLC; NCI-H522 lung; A549/ATCC NSCLC; 786-0 renal; COLO 205 colon; DU-145 prostate; K-562 leukemia; MALME-3M melanoma; MDA-MB-231 breast; RXF 393 renal; SF-268 CNS; SF-295 CNS; SF-539 CNS; UACC-257 melanoma; M14 melanoma.
Experiment in all cases: NCI-60 one-dose screen, 48 h (100 = growth as untreated, 0 = no growth, -100 = all killed)
Holding throughout (conditions): 10 µM unless noted

`COc1cc(-c2cc(-c3ccc(Nc4nc(Nc5ccc(Cl)cc5)nc(Nc5ccc(Cl)cc5)n4)cc3)no2)cc(OC)c1OC`: the growth in the assay with NCI-H23 lung was 88.3%; in the assay on NCI-H226 lung, 78%; in the assay on NCI-H322M lung it was 80.8%; in the assay on HOP-62 NSCLC it was 70.3%; with NCI-H460 lung, 76.2%; with HOP-92 NSCLC it was 37.9%. Further, the growth with NCI-H522 lung is 76.5%; in the assay on A549/ATCC NSCLC it was 66.7%; in the assay with 786-0 renal it was 72.7%; in the assay with COLO 205 colon, 51.5%; with DU-145 prostate, 80.6%; with K-562 leukemia it was 50.9%. Besides, the growth is 88.7% in the assay with MALME-3M melanoma; 64.4% with MDA-MB-231 breast; 33.9% in the assay on RXF 393 renal; 67.9% in the assay with SF-268 CNS; 62.3% with SF-295 CNS; 74.9% in the assay on SF-539 CNS. Moreover, the growth with UACC-257 melanoma was 100%; in the assay on M14 melanoma it was 68.3%.
Regarding `C[N+]1=C(/C=C/c2ccccc2Cl)C(C)(C)c2ccccc21`, the growth in the assay on NCI-H23 lung is 74.3%; with NCI-H226 lung, 80%; with NCI-H322M lung, 98.6%; in the assay with HOP-62 NSCLC it was 98.7%; in the assay on NCI-H460 lung, 103%; in the assay with HOP-92 NSCLC, 90.1%. Moreover, the growth with NCI-H522 lung is 81.8%; with A549/ATCC NSCLC, 92.5%; with 786-0 renal, 95.9%; in the assay with COLO 205 colon it was 95.9%; with DU-145 prostate, 94.5%; in the assay with K-562 leukemia, 77.3%. In addition, the growth in the assay with MALME-3M melanoma is 98.4%; in the assay on MDA-MB-231 breast it was 98%; in the assay with RXF 393 renal it was 89.2%; in the assay with SF-268 CNS, 96.7%; in the assay on SF-295 CNS, 103%; in the assay with SF-539 CNS it was 101%. Besides, the growth with UACC-257 melanoma is 92%; in the assay with M14 melanoma, 97.8%.
With `Cc1nc2ccccc2c(/C=C/c2ccc(F)cc2)c1C(=O)/C=C/c1ccccc1`, the growth in the assay with NCI-H23 lung was 20.7%; in the assay with NCI-H226 lung, 50.6%; with NCI-H322M lung it was 37.7%; with HOP-62 NSCLC, -4.45% (active); in the assay on NCI-H460 lung, -41.9% (active); with HOP-92 NSCLC, 50.6%. Moreover, the growth with NCI-H522 lung was 5.78% (active); in the assay on A549/ATCC NSCLC, 25%; in the assay on 786-0 renal, 24.1%; with COLO 205 colon it was 10.5%; in the assay on DU-145 prostate, 10.2%; in the assay with K-562 leukemia, 6.31% (active). The growth with MALME-3M melanoma is 31.1%; in the assay with MDA-MB-231 breast, 22.4%; in the assay with RXF 393 renal, -3.77% (active); with SF-268 CNS, 37.9%; in the assay on SF-295 CNS it was 32.5%; with SF-539 CNS it was 1.11% (active). The growth with UACC-257 melanoma was 7.87% (active); in the assay with M14 melanoma it was 12.4%.
Regarding `O=C1/C(=C/c2c[nH]c(=O)[nH]c2=O)SC(=S)N1Cc1ccccc1`, the growth in the assay on NCI-H23 lung is 96.4%; with NCI-H226 lung, 102%; with NCI-H322M lung, 95.1%; in the assay on HOP-62 NSCLC, 101%; in the assay on NCI-H460 lung, 105%; in the assay on HOP-92 NSCLC it was 98.5%. In addition, the growth with NCI-H522 lung is 90.7%; in the assay on A549/ATCC NSCLC, 101%; with 786-0 renal, 100%; in the assay with COLO 205 colon, 88.2%; with DU-145 prostate it was 102%; in the assay with K-562 leukemia, 101%. The growth was 97.6% in the assay with MALME-3M melanoma; 101% in the assay on MDA-MB-231 breast; 110% in the assay on RXF 393 renal; 95.2% in the assay on SF-268 CNS; 102% in the assay with SF-295 CNS; 96.9% with SF-539 CNS. In addition, the growth in the assay with UACC-257 melanoma was 104%; with M14 melanoma it was 98.8%.
In the case of `Nc1ccc(Br)cc1C(F)(F)F`, the growth in the assay with NCI-H23 lung is 95.3%; in the assay with NCI-H226 lung it was 105%; in the assay with NCI-H322M lung it was 119%; in the assay with HOP-62 NSCLC, 102%; in the assay with NCI-H460 lung it was 111%; in the assay on HOP-92 NSCLC it was 104%. The growth was 103% in the assay with NCI-H522 lung; 102% in the assay on A549/ATCC NSCLC; 105% with 786-0 renal; 102% with COLO 205 colon; 116% in the assay with DU-145 prostate; 97.1% in the assay with K-562 leukemia. Further, the growth is 114% in the assay with MALME-3M melanoma; 103% in the assay on MDA-MB-231 breast; 116% with RXF 393 renal; 108% with SF-268 CNS; 119% with SF-295 CNS; 97% in the assay on SF-539 CNS. The growth was 104% in the assay with UACC-257 melanoma and 106% in the assay on M14 melanoma.
On to `O=c1cc(CP(=O)(O)O)c2cc(O)c(-c3ccccc3)cc2o1`, for which the growth in the assay with NCI-H23 lung was 101%; with NCI-H226 lung it was 101%; in the assay on NCI-H322M lung, 101%; in the assay with HOP-62 NSCLC, 103%; in the assay on NCI-H460 lung, 104%; in the assay on HOP-92 NSCLC, 95.7%. Moreover, the growth was 94.7% in the assay on NCI-H522 lung; 106% in the assay on A549/ATCC NSCLC; 104% in the assay with 786-0 renal; 108% in the assay on COLO 205 colon; 105% in the assay on DU-145 prostate; 105% with K-562 leukemia. The growth is 103% with MALME-3M melanoma; 111% in the assay on MDA-MB-231 breast; 105% in the assay on RXF 393 renal; 99% in the assay on SF-268 CNS; 101% in the assay with SF-295 CNS; 104% with SF-539 CNS. In addition, the growth in the assay on UACC-257 melanoma is 101%; with M14 melanoma, 97.6%.

Source of the values: PubChem BioAssay (NCI).
